Laboratory results taken from ChEMBL document CHEMBL3988442, “University of Dundee, Small-Polar-MMV Screening Library” (2021).
Out of some 48,000 compounds screened, about 13,000 (27%) showed an effect of 50% or more. The list shows a part of the results.

system: Wolbachia pipientis; assay: Anti-Wolbachia Cell-Based Screen; assay type: functional; parameters: scale not given: in the data most compounds retested in dose-response had high values; conditions: 5 µM

Row | SMILES | Percent Effect [%]
1 | Cc1cc(C)c2ncn(CCOCCO)c(=O)c2c1 | -8.527
2 | COc1cc(NC(=O)c2ccccc2F)c(C(=O)N(C)C)cc1OC | -7.835
3 | CCn1c(CN(C)C)nnc1C1CCN(Cc2ccc(Cl)cc2)CC1 | -12.39
4 | O=C(c1cc[nH]n1)N1CCN(C(c2ccccc2)C(F)(F)F)CC1 (stereo not given) | 48.39
5 | CCC(NC(N)=O)c1ccccc1OCC(=O)N1CCCC1 (stereo not given) | -5.34
6 | Nc1cc(C(=O)N2CCCC3(C=Cc4ccccc4O3)CC2)ccn1 (stereo not given) | -15.12
7 | COCC(O)CN1CCC(=O)N(Cc2ccccc2)Cc2ccccc21 (stereo not given) | 97.49
8 | CC(C)(C)c1nc2cc(NC(=O)Cn3ccc(=O)[nH]c3=O)ccc2o1 | -2.056
9 | CC(C)c1cc(C(=O)NCc2nc(-c3ccc(F)cc3)n[nH]2)n[nH]1 | 8.194
10 | CS(=O)(=O)NCc1cnc2n1CCN(Cc1ccsc1)CC2.O=C(O)C(F)(F)F | -2.337
11 | Cc1cnn(CC2CCCN2C(=O)CCc2ccc3c(c2)OCO3)c1 (stereo not given) | 126.1
12 | CN(C)C(=O)[C@@H]1CCO[C@@H]2CCN(c3ncccn3)C[C@@H]21.O=C(O)C(F)(F)F | 0.2661
13 | CNc1nc(C(=O)N2CCCCC2c2ccc(CN(C)C)cc2)cs1 (stereo not given) | -11.93
14 | CCN(CC)C(=O)Nc1ccc(C(=O)N(C)C)c(C)c1 | -2.57
15 | Cc1csc(NC(=O)CN(C)CC2CCCN2c2cccnn2)n1 (stereo not given) | 8.253
16 | Cc1ccnc(NC(=O)CSCc2cccnc2)c1 | -2.126
17 | Nc1cc(CCC2CN(Cc3ccc(C(=O)O)cc3)CCO2)ccn1 (stereo not given) | 7.558
18 | CN(Cc1ccccc1)C(=O)CN1CCCC(Cn2cncn2)C1 (stereo not given) | 97.22
19 | CCCn1ncc(C(=O)N(C)Cc2n[nH]c3c2CCC3)c1C | -0.7404
20 | Cn1c(C(=O)NS(C)(=O)=O)ccc1-c1ccccc1 | -9.851
21 | COc1ncccc1CNC(=O)c1cc(F)cc(Br)c1 | 12.35
22 | CS(=O)(=O)c1ccc(CNC(=O)N2CCC(C(N)=O)C2)cc1 (stereo not given) | -0.5949
23 | Cc1nc(COC[C@H]2CC[C@H]3[C@H](CCN3c3ncccn3)O2)cs1.O=C(O)C(F)(F)F | -1.05
24 | Cc1nnc(-c2cccc(N3CCC(NC(C)CC(C)C)CC3)c2)s1 (stereo not given) | 13.1
25 | CC1CN(C(=O)c2ccnc(OCCN(C)C)c2)c2ccccc21 (stereo not given) | 5.142
26 | COCCOc1ccc(-c2noc([C@@H]3CCCN3C3CCC3)n2)cn1 | -15.03
27 | CN(C)C(=O)Cn1cc(C#N)c(=O)c2cc(Br)ccc21 | -22.43

Row | SMILES | Percent Effect [%]
28 | O=C(NC1(C(=O)O)CCCCC1)C1Cc2ccccc2O1 (stereo not given) | 26.74
29 | Cc1nc(CN2CCOC(CNc3cccnn3)C2)cs1 (stereo not given) | -1.722
30 | Cc1cccc(C(=O)N2CCCn3cnc(CN4CCCC4=O)c3C2)n1 | 84.9
31 | CCNC(=O)C1CCN(c2nc(-c3ccco3)nc3c2CCNCC3)C1 (stereo not given) | 5.847
32 | CCn1cc(CN2CCCN(C(=O)CCc3cccs3)CC2)cn1 | 101.9
33 | COc1ccc(C)cc1S(=O)(=O)NCC(c1cccn1C)N(C)C (stereo not given) | 4.095
34 | CCc1nccn1C1CCCN(C(=O)c2ccn(-c3ccccc3)n2)C1 (stereo not given) | -25.66
35 | CNC(=O)CN1C(=O)CN(C(=O)COC)CCC(OC)c2ccccc21 (stereo not given) | 121.9
36 | COCC(=O)NCCc1ccc(Cl)s1 | -5.141
37 | CN(Cc1ccco1)C[C@@H]1OC[C@H]2CN(Cc3nccs3)CC[C@H]21.O=C(O)C(F)(F)F.O=C(O)C(F)(F)F | 3.908
38 | C[C@H](O)CNc1cc(-c2cn[nH]c2)ncn1 | 139.4
39 | CCc1nnc(CN2CCN(c3cccc(OC)c3)C(=O)C2)o1 | 104.5
40 | Cc1ncc2c(n1)CCCC2NC(=O)c1ccncc1 (stereo not given) | 4.921
41 | COc1cccc(-c2nc3c([nH]2)CCNC3)c1F | -6.974
42 | CCc1ccc(C(=O)Nc2cc(N3CCNC3=O)ccc2Cl)o1 | 2.04
43 | COc1ccc(CC(=O)N2CCc3nc(C(=O)N(C)C)sc3CC2)cc1 | -11.26
44 | CN(Cc1ccccc1)CC(O)Cn1cnc2ccsc2c1=O (stereo not given) | -0.02665
45 | O=C(NCC1CC1)C1CN(C(=O)c2cccs2)CC12CCOCC2 (stereo not given) | -5.71
46 | c1cc(CNCCC2CCCO2)ccn1 (stereo not given) | -4.656
47 | CCc1nc2n(n1)CCCC2NC(=O)Nc1ccc(F)cc1C#N (stereo not given) | -29.22
48 | CC(=O)N1CCC(c2ccnc(Nc3cc(C(F)(F)F)ccn3)n2)C1 (stereo not given) | 158.6
49 | Cc1nc(C)n(CC2CN(c3ncccn3)Cc3nccn3C2)n1 (stereo not given) | 9.978
50 | COc1ccccc1C(=O)N1CC(=O)N(CC2CC2)CC(O)C1 (stereo not given) | 108.3
51 | CC(C)Nc1nc2c(c(NC3CC3)n1)CN(C(=O)c1ccsc1)CC2 | 4.633
52 | CCCC(=O)N(C)C(c1cccc(F)c1)c1ccccn1 (stereo not given) | 104.7
53 | CCCOc1ccc2ccccc2c1CN1CC[C@@]2(O)CCNC[C@H]2C1 | 3.118
54 | CC(=O)c1cn(CCC(=O)NCCC(=O)O)c2ccccc12 | 11.28

Row | SMILES | Percent Effect [%]
55 | CC(C)(C)CN[C@@H]1CO[C@H](CNC(=O)c2ccncc2)[C@H]1O | -9.96
56 | COc1ccccc1CC(=O)N1CCCC(n2nc(C)cc2C)C1 (stereo not given) | 7.114
57 | CCN(C)Cc1cccc(CNC(=O)NCCc2ccccn2)c1 | 112.6
58 | O=C(NCCc1cscn1)c1coc(CN2CCOCC2)c1 | -2.273
59 | CC(NC(=O)c1cc(-c2cccc(Cl)c2)no1)C(=O)N(C)C (stereo not given) | -38.11
60 | Cc1cncnc1C1CCN(CC2CC2)CC1 | 99.03
61 | CC(C#N)CN(C)C(=O)CCNC(=O)C(C)(C)C (stereo not given) | 107.7
62 | O=C(O)c1ccccc1CN1CCC2(Cc3ccccc3CNC2=O)C1 (stereo not given) | 101.8
63 | CNC(=O)[C@@H]1CC[C@@H]2[C@@H](CCN2C(=O)N(C)C)O1 | -10.15
64 | c1ccc2c(c1)CC(Cc1cc(N3CCCC3)cnn1)CO2 (stereo not given) | 9.635
65 | CCCc1nc(C)c(CNc2nc(C)nc3onc(C)c23)s1 | 18.49
66 | O=C(NCC[S+]([O-])Cc1ccccc1)c1ccc2[nH]c(=O)[nH]c2c1 (stereo not given) | 105
67 | O=C(O)C(F)(F)F.O=C(c1ccccc1)N1CCC[C@]2(C[C@@H](OCc3ccncc3)CO2)C1 | 6.805
68 | O=S(=O)(NCCNc1cc(-n2cccn2)ncn1)c1cccs1 | 12.03
69 | CN(C)C1CCN(C(=O)NCc2ccccc2Cn2cncn2)CC1 | -21.25
70 | CCN(C)c1ncnc2c1CCN(C(=O)NCc1cccnc1)CC2.O=C(O)C(F)(F)F | 18.48
71 | CC(NC1(CNC(=O)NC2CC2)CCOCC1)c1ccccc1 (stereo not given) | 5.387
72 | CN(C)CCNC(=O)c1ccc(OC2CCN(S(C)(=O)=O)CC2)c(Cl)c1 | -4.841
73 | CC(=O)Nc1nc(C(=O)NC(C)c2ccc3c(c2)OCCO3)cs1 (stereo not given) | 7.281
74 | Cc1cccc(NS(=O)(=O)c2ccc(C#N)nc2)c1C#N | -1.647
75 | CNCC[C@H]1CC(C)(C)Oc2ccc(OCC3CC3)cc21 | 114.8
76 | CC(=O)N1CCOC(CNC(=O)c2cccc(CCC(C)(C)O)c2)C1 (stereo not given) | 13.88
77 | CC(CC#N)n1ccc(C(F)(F)F)n1 (stereo not given) | 86
78 | CC(=O)N1CCN(c2cc(N(C)C)cnn2)CC1 | 5.157
79 | CCCSCC(=O)N1CCCC2(CCC(=O)N(CCc3c[nH]cn3)C2)C1 (stereo not given) | 0.3412
80 | CC(C)(O)CCc1cccc(C(=O)NCC2COCCO2)c1 (stereo not given) | 5.622
81 | Cc1nnc(-c2cccc(C#N)c2)n1C1CCN(C2CC2)C1=O (stereo not given) | 99.28

Row | SMILES | Percent Effect [%]
82 | Cn1cc(-c2nc(CN3CCOC(Cn4cncn4)C3)cs2)cn1 (stereo not given) | 113.5
83 | CCN1CCOCC12CCN(c1ccc(C#N)cc1)CC2.O=C(O)C(F)(F)F | -6.455
84 | CCCn1ncc(CN2C[C@@H]3CCCN3C[C@@H]2Cc2ccccc2)c1C | 119.2
85 | N#Cc1ccc(CNC(=O)C2=NN(c3ccccc3)C(=O)CN2)cc1 | -19.54
86 | CCc1cnccc1C(=O)NC1CCN(C(=O)C2CCCCC2)CC1 | 87.11
87 | Cc1ncc(CN2Cc3ccccc3O[C@]3(CC[C@H](CO)CC3)C2)cn1.Cl | -8.047
88 | O=C1O[C@@H]2CN(Cc3ccncc3)C[C@@H]2N1CCCN1CCOCC1 | -10.63
89 | O=C(c1ccc2[nH]c(=O)[nH]c2c1)N1CCC(Nc2cccnn2)CC1 | 102.4
90 | CCCNC(=O)CNc1ccc2c(c1)N(C(=O)OC(C)(C)C)CCC2 | -19.09
91 | CCN1CC2(CCCCN2C(=O)c2ccsc2)CC1=O (stereo not given) | 92.4
92 | CNC(=O)[C@H]1C[C@H]2OCC[C@H]2N(Cc2cccc3ccccc23)C1.O=C(O)C(F)(F)F | 25.43
93 | CC(=O)N1C[C@H]2CCCN(c3ncc(C)cn3)[C@H]2C1 | 4.198
94 | CC1CCN(c2cc(-n3cnc(C(=O)N4CCSCC4)c3)ncn2)CC1 | 13.65
95 | CN(C)C(=O)c1cccc(NC(=O)c2cnn(C)c2)c1 | -1.797
96 | Cn1cnnc1CNC(=O)c1ccc(Br)cc1O | -16.68
97 | CC[C@@H](CO)Nc1nccc(-c2cnc3sc(C)cn3c2=O)n1 | 82.9
98 | CCC(NS(C)(=O)=O)c1ccccc1C (stereo not given) | -2.544
99 | CN(CC1(O)CCCN(Cc2cccc(F)c2F)C1=O)C1CCCCC1 (stereo not given) | 6.301
100 | COCCN1CCC(NCc2c(C(C)C)nn(C)c2N(C)C)CC1 | -4.673
101 | Cc1c(C(=O)N2CCCC2c2cnn(C)c2)cnn1-c1ccccc1 (stereo not given) | 112.8
102 | O=C(CC(F)(F)F)N1CCc2[nH]nc(-c3ccc4c(c3)OCO4)c2C1 | -1.74
103 | CCNC(=O)Cc1ccc(-c2cccc3c2CCNC3)cc1 | 110.7
104 | CCCC(C)NC1CCN(c2ccc(-n3ccnc3C)cc2)CC1 (stereo not given) | -8.3
105 | Cc1nc(N2CCCC2)nc2c1CN(C(=O)N(C)C)CC2 | 100.4
